Assay results taken from the supplement of paper PMC3334620.
Over roughly 33,000 sequences, “E-score (-0.5 to 0.5)” has its median near -0.021; the highest 2% begin near 0.32. The entries come from a sample that favours the highest values as a whole.

Target: T1, Zap1 (UniProt P47043)
T1 sequence: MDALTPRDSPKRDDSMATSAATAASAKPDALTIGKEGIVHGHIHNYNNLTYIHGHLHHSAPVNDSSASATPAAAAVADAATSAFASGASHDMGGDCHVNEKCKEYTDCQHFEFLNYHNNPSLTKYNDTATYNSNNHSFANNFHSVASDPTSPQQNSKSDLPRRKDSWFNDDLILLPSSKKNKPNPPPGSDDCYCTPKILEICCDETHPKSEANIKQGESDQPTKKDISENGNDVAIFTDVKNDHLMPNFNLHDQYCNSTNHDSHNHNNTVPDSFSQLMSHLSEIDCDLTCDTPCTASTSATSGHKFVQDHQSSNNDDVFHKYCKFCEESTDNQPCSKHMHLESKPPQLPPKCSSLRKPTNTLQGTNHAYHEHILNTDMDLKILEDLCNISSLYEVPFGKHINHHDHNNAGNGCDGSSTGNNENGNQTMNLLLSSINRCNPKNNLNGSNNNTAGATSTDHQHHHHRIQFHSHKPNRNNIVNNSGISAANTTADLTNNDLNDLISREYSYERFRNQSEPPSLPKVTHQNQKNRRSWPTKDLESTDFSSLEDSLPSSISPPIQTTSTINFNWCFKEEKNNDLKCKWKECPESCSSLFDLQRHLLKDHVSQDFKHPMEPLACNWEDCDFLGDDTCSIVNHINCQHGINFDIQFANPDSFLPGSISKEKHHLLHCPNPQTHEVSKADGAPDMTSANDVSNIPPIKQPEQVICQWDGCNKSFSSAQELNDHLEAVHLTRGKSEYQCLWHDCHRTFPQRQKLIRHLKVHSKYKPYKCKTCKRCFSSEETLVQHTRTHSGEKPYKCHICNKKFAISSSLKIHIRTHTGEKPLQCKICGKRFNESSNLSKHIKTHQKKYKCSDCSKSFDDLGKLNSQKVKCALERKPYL
Test: PBM E-score (8-mer binding enrichment) (E-score (-0.5 to 0.5)); higher = stronger / more preferred TF binding
Conditions: protein concentration: 200 nM; construct: GST-full length
Protocol: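 Universal 'all 10-mer' protein binding microarrays (Agilent AMADID 015681) probed with GST-tagged S. cerevisiae TFs (full-length or DBD) made by in vitro transcription/translation (PURExpress), about 100-200 nM. Bound TF was detected with fluorescent anti-GST. Each ungapped 8-mer (which stands for itself and its reverse complement) is scored by the PBM enrichment score (E-score), a modified Wilcoxon-Mann-Whitney statistic from -0.5 to +0.5, computed with the Universal PBM Analysis Suite. Scale: above 0.35 generally sequence-specific binding.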

Row | Sequence | PBM E-score
1 | AGGGTCGG | 0.126
2 | GAGGGTGA | 0.126
3 | AACCGCGG | 0.374
4 | GGTAACGA | 0.294
5 | ATGGTGAA | -0.0722
6 | ACACAAGG | 0.132
7 | GAGCTTAA | -0.0983
8 | ATGTCACG | -0.195
9 | CTACGTAG | -0.0165
10 | ACGTCATA | -0.0571
11 | AGGTTGGG | 0.232
12 | ACCCCTAG | 0.341
13 | CCTAGAGG | 0.366
14 | GCGCTGTA | -0.043
15 | ACGGTAAT | 0.139
16 | GTTGAACA | -0.15
17 | GACCTTGA | 0.34
18 | AATAACCT | 0.454
19 | ATACCTCG | 0.338
20 | CAGTGACG | -0.0109
21 | AATGTCTA | 0.00891
22 | ATTCTTGA | 0.0771
23 | TTATCAAA | 0.2
24 | GGAGTTAC | 0.137
25 | ACCCGGTC | -0.0272

Row | Sequence | PBM E-score
26 | AGTTACTA | 0.129
27 | ACCTTGCT | 0.218
28 | GATGACCC | 0.403
29 | CCCTGCGA | 0.0758
30 | CTTTAACA | 0.123
31 | TTAGAGAA | -0.0471
32 | ACCCTCAA | 0.361
33 | CCGGCCTC | -0.0295
34 | CCGTCCTC | -0.191
35 | ACCTTTAG | 0.348
36 | AATGGGCG | -0.204
37 | GCCAGGGC | -0.128
38 | AACCCTCG | 0.292
39 | CTTTCGCC | -0.179
40 | GCAGCTGC | -0.246
41 | GCAGGCAA | -0.144
42 | AGGGTGGG | 0.334
43 | GTACTGTA | 0.0704
44 | ATACCCCC | 0.221
45 | TCTACACA | 0.0487
46 | GACGGTTA | 0.305
47 | GGCCTTCA | 0.167
48 | TACCCCTA | 0.366
49 | ATCCAGTC | -0.137
50 | AATGACCC | 0.3

Row | Sequence | PBM E-score
51 | ATCTTAAC | 0.142
52 | ACCTAAGG | 0.185
53 | AGTAACTG | -0.154
54 | ACCCCTCG | 0.347
55 | AAAAACTA | 0.175
56 | GCCAGAAC | -0.226
57 | TACCCTGA | 0.406
58 | CGTCGCGA | 0.00596
59 | ATCAGTTC | -0.0391
60 | ATACCGCA | 0.0517
61 | ACGTTACA | -0.0394
62 | AAAACCCT | 0.362
63 | GAGCACGA | -0.0755
64 | GAAACCCA | 0.246
65 | GGGTTGCA | 0.352
66 | ACGGTTTC | -0.0123
67 | ATTGGCAG | -0.219
68 | CCACAAAC | 0.147
69 | ACTACCTC | 0.356
70 | AATACCCG | 0.177
71 | GGTTAACA | 0.32
72 | CCCTAAGA | 0.263
73 | TACAAGTA | 0.0103
74 | GAGCGTGC | -0.173
75 | GGTTTACA | 0.17

Row | Sequence | PBM E-score
76 | CTGATTCA | -0.158
77 | ATGGGGGG | -0.045
78 | CTAACCGC | 0.223
79 | ATAACATA | 0.146
80 | GAACCCAA | 0.152
81 | GCTTAAAC | -0.0479
82 | CCCTCTCA | -0.23
83 | CAGTACAG | 0.091
84 | GGTTATCA | 0.445
85 | AACCCCTC | 0.353
86 | AGCCTGTG | -0.29
87 | AACCTCTA | 0.351
88 | AGTCCTCC | -0.144
89 | TCGGTTAA | 0.274
90 | TACTATAA | 0.249
91 | ATGTTAAA | 0.0569
92 | ACGTTACG | 0.0601
93 | CCCTTAAC | 0.0959
94 | AGTAAGAT | -0.0474
95 | AGGTCATA | 0.347
96 | CTAACCTA | 0.327
97 | GGTTAAGA | 0.364
98 | ATTAATAC | 0.344
99 | ACCACCGA | 0.172
100 | AGAAACCG | 0.0611

Row | Sequence | PBM E-score
101 | GGTTAACC | 0.427
102 | CTGGTACC | 0.286
103 | CGGTCATA | 0.201
104 | ACCTGCCG | -0.0789
105 | AGATCAGA | -0.0903
106 | AACTAACC | 0.333
107 | GTACTGAC | 0.0986
108 | ACCCTTTA | 0.415
109 | GTCTGGTA | 0.146
110 | GCAGTTAC | 0.109
111 | GCAGGGAA | -0.0199
112 | AAACTTAT | 0.19
113 | GAGTAGGA | -0.289
114 | CACCACTG | -0.0127
115 | CAATTGAC | -0.0961
116 | GGGTTACA | 0.468
117 | AGCCCTAG | -0.14
118 | AGAACCCG | 0.223
119 | AATTAATT | 0.0914
120 | GGGGGTTA | 0.0334
121 | AGCAAGCG | -0.192
122 | AGTAACGG | 0.126
123 | GCGGGTAC | 0.256
124 | TCGGGTCA | 0.233
125 | GGAGGTCA | 0.136

Row | Sequence | PBM E-score
126 | CACCACAA | 0.147
127 | GCCCACCC | 0.335
128 | ACTCTTGC | 0.0703
129 | AGTGGTTG | 0.312
130 | TAGGTTAA | 0.319
131 | CTTGGTTA | 0.334
132 | CTGCCAGA | -0.0969
133 | CGACCACC | 0.15
134 | GACCTCTC | 0.203
135 | CATCAGGA | 0.0932
136 | AAGCTTTC | 0.0356
137 | CAATGCAA | 0.0301
138 | CCCACCCA | 0.323
139 | GTAGGTGA | 0.0614
140 | CACCCTCA | 0.257
141 | AACCTTCA | 0.368
142 | ACAAGAGA | -0.043
143 | GCGTAACA | -0.135
144 | ACCCAAAG | 0.271
145 | ACGTCTAG | -0.0284
146 | CAAGGTTC | 0.0224
147 | CCCAATTC | 0.157
148 | GCCAACAA | 0.192
149 | CCACAACG | 0.0128
150 | ACCCAAGA | 0.152

Row | Sequence | PBM E-score
151 | GAAGGAGA | -0.122
152 | ACTCGTGG | 0.0689
153 | GCAGCCCC | -0.0536
154 | AGTCTAGA | -0.295
155 | CGCCCTAG | -0.00248
156 | ACCTCAAG | 0.251
157 | CAGGGGAG | -0.0274
158 | TAGCCAGA | -0.00683
159 | TGCCCTAA | -0.171
160 | ACGGTTAA | 0.258
161 | GAAAGGTA | 0.363
162 | AGGTCATG | 0.416
163 | GTGGTTGA | 0.0163
164 | ATAACTCC | 0.128
165 | GAGTACCA | 0.247
166 | ACCTATCC | 0.152
167 | AAAGGGCA | -0.0435
168 | GGATAGAA | 0.0515
169 | GGGTAAAC | 0.194
170 | AAACTTGG | 0.124
171 | CGTGACCC | 0.418
172 | CCCAAGGA | 0.00233
173 | AAGGGGTA | 0.334
174 | GCCGGTGA | 0.0983
175 | GGGAAAAC | -0.241
